# Measurements published in PubChem BioAssay (NCATS).
# Inconclusive results are not listed. The source made the active and inactive calls. Unless noted, calls come from the whole dose curve; as a rule, active = well fitted curve in the direction sought with a large enough effect; inconclusive = small, poorly fitted or top-dose-only effect, or another doubt; inactive = no such curve, though single readings can be large; an effect the other way counts as inactive or inconclusive.
# Assays:
# [1] = biological target: Glucocorticoid receptor (Homo sapiens) (UniProt P04150); test: qHTS assay for small molecule agonists of glucocorticoid receptor signaling (AID 588532; active = well fitted curve in the direction sought with a large enough effect in the signal ratio, with a control signal flat; the % refers to the signal ratio;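 note: 100% = dexamethasone at 0.1 µM and 0% = DMSO only wells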); settings: HeLa MMTV-bla, beta-lactamase ratio, agonist, 18 h; stronger effect = higher value; percent of dexamethasone control, DMSO zero
# How it was run: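 HeLa GRE-bla reporter cells; 18 h compound exposure at 37 C; 2 h CCF4 loading at room temperature; fluorescence at 460 and 530 nm; EC50 by Hill equation.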
# [2] = qHTS assay for small molecule antagonists of peroxisome proliferator-activated receptor delta signaling (AID 588535); settings: HEK293T PPARd-UAS-bla, beta-lactamase FRET ratio, 18 h; 460 nm channel;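 note: cells co-treated with a PPAR-delta agonist as stimulator during compound exposure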
# How it was run: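 Beta-lactamase reporter read-out (405 nm excitation, 460/530 nm emission) after CCF4 loading for 2 hrs at RT. HEK293T PPAR-delta-UAS-bla cells, 2% charcoal/dextran FBS, compounds for 18 hrs at 37 C. Hill fit gave IC50 and efficacy.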
# [3] = biological target: Peroxisome proliferator-activated receptor gamma (Homo sapiens) (UniProt P37231); test: qHTS assay for small molecule agonists of peroxisome proliferator-activated receptor gamma signaling (AID 588536; active = well fitted curve in the direction sought with a large enough effect in the signal ratio, with a control signal flat, not every such curve was filed as active; the % refers to the signal ratio;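 note: 0% = DMSO basal wells and 100% = rosiglitazone at 2 µM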); settings: HEK293 PPARg-UAS-bla, beta-lactamase ratio, 16 h, percent of rosiglitazone response, DMSO as zero; series mostly up to 76.7 µM
# How it was run: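 Using GeneBLAzer HEK293 cells, response was quantified by CCF4 fluorescence and normalized between basal DMSO (0%) and rosiglitazone 2 uM (100%); curves yielded half-maximal stimulation concentration and efficacy.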
# [4] = biological target: Peroxisome proliferator-activated receptor gamma (Homo sapiens) (UniProt P37231); test: qHTS assay for small molecule antagonists of peroxisome proliferator-activated receptor gamma signaling (AID 588537; active = well fitted inhibition curve with a large enough effect in the signal ratio, with a control signal flat, not every such curve was filed as active; the % refers to the signal ratio;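 note: reporter cells co-stimulated with 50 nM rosiglitazone agonist during compound treatment; % of control where 0% means no effect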); settings: HEK293 PPARg-UAS-bla, beta-lactamase ratio, antagonist mode; series mostly up to 76.8 µM
# How it was run: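 Read-out: CCF4 fluorescence (ex 405, em 460/530 nm) after 2 h at RT. Cells were HEK293 carrying a UAS-bla reporter and treated 16 h at 37 C with compound plus rosiglitazone (50 nM final). Normalized to rosiglitazone and DMSO.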
# [5] = biological target: Vitamin D3 receptor (Homo sapiens) (UniProt P11473); test: qHTS assay for small molecule antagonists of vitamin D receptor signaling (AID 588541; calls by dose curve;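 note: receptor activated by calcitriol during compound treatment; % is set by controls: 0 for no effect and ±100 for the full control effect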); settings: HEK293T VDR-UAS-bla, beta-lactamase ratio, antagonist mode; series mostly up to 76.7 µM
# How it was run: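 VDR-UAS-bla HEK293T cells in 2% charcoal-stripped FBS were stimulated with 1-alpha,25-dihydroxyvitamin D3 (3 nM final) plus compound for 16 h at 37 C. The beta-lactamase CCF4 readout was normalized to 50 nM agonist and DMSO, and Hill fits gave IC50.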
# [6] = biological target: Vitamin D3 receptor (Homo sapiens) (UniProt P11473); test: qHTS assay for small molecule agonists of vitamin D receptor signaling (AID 588543; calls by dose curve;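 note: 0% = DMSO basal and 100% = reference agonist control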); settings: HEK293T VDR-UAS-bla, beta-lactamase ratio, 16 h; series mostly up to 76.8 µM
# How it was run: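 qHTS in agonist mode: compound titrations stimulate a VDR-driven β-lactamase reporter in HEK293T cells over 16 h at 37 °C. Response normalized to 50 nM 1α,25-dihydroxyvitamin D3 = 100%, DMSO = 0%; Hill fitting gives EC50 and maximal response.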
# [7] = biological target: Thyroid hormone receptor beta (Homo sapiens) (UniProt P10828); test: qHTS assay for small molecule agonists of thyroid hormone receptor beta signaling (AID 588545; calls by dose curve;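 note: 0% = DMSO only and 100% = 10 nM T3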); settings: TR-UAS-bla GripTite HEK 293, beta-lactamase ratio, agonist mode, 18 h; series mostly up to 76.7 µM
# How it was run: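 TR-UAS-bla GripTite HEK 293 cells (2500/well, medium with 2% charcoal/dextran FBS) were treated in agonist mode for 18 h at 37 C, titrated. Beta-lactamase was read by CCF4 ratio after 2 h; normalized to 10 nM T3 (100%) and DMSO, Hill-fitted for EC50 and efficacy.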
# [8] = qHTS assay for small molecule antagonists of retinoid X receptor alpha signaling (AID 588546; active = well fitted inhibition curve with a large enough effect in the signal ratio, with a control signal flat, not every such curve was filed as active; the % refers to the signal ratio;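 note: cells stimulated with 9-cis-retinoic acid as agonist; % is set by controls: 0 for no effect and ±100 for the full control effect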); settings: HEK293T RXRa-UAS-bla, beta-lactamase ratio, antagonist mode; measured here: W530 green channel, cytotoxicity proxy
# How it was run: (§1)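 Beta-lactamase reporter inhibition, read as CCF4 fluorescence ratio (ex 405, em 460/530 nm) after 2 h at RT. HEK293T UAS-bla cells, 2500/well, were stimulated with 9-cis-RA at 500 or 100 nM final alongside test compound for 18 h at 37 C.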
# [9] = biological target: Retinoic acid receptor RXR-alpha (Homo sapiens) (UniProt P19793); test: as above; settings: HEK293T RXRa-UAS-bla, beta-lactamase ratio, antagonist mode
# How it was run: as §1
# [10] = qHTS assay for small molecule activators of the p53 signaling pathway (AID 651743; active = well fitted activation curve with a large enough effect in the signal ratio, not every such curve was filed as active; the % refers to the signal ratio; note: % of control where 0% means no effect); settings: HCT-116 p53RE-bla, beta-lactamase FRET ratio, 16 h; activation: stronger effect = higher value
# How it was run: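 Reporter: beta-lactamase driven by p53 response elements, stably integrated in HCT-116 cells. Cells seeded at 4,000/well, 5 h preincubation, compound (DMSO) 16 h at 37 C; B/G FRET substrate 2 h RT; fluorescence intensity read.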
# [11] = qHTS assay for environmental chemicals that activate the Aryl hydrocarbon Receptor (AhR) signaling pathway (AID 651777); settings: 1A2-DRE human hepatoma cells, luciferase, 24 h; activation: stronger effect = higher value; note: % of control where 0% means no effect; nearly all actives have a fitted effect of over 15% in size
# How it was run: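 Following a 24 hr incubation with test chemicals at 37 C and 5% CO2, 1A2-DRE human hepatoma cells received One-Glo reagent; after 30 min at room temperature, luciferase output reflected CYP1A2 induction via AhR.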
# [12] = biological target: Peroxisome proliferator-activated receptor alpha (Homo sapiens) (UniProt Q07869); test: qHTS assay for small molecule agonists of the peroxisome proliferator-activated receptor alpha (PPARalpha) signaling pathway (AID 651778); settings: PathHunter PPARalpha complementation, chemiluminescence, 6 h; max response: stronger effect = higher value; note: potency is the fitted concentration of half-maximal effect; for max response: % of control where 0% means no effect
# How it was run: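 Enzyme-fragment complementation assay in which ligand-bound PPARalpha translocates and forms an active enzyme that generates chemiluminescence. Cells were plated overnight, exposed to compound for 6 hr at 37 C, and then given detection reagent for 60 min at room temperature.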
# [13] = qHTS assay for small molecule agonists of the antioxidant response element (ARE) signaling pathway measured by Nrf2-dependant transcriptional activity - cell viability counter screen (AID 720653; active = well fitted curve in the direction sought with a large enough effect in the repeat runs; an effect the other way counts as inactive or inconclusive; note: potency is the fitted concentration of half-maximal effect; for max response: % is set by controls: 0 for no effect and ±100 for the full control effect); settings: ARE-bla HepG2 viability, CellTiter-Glo ATP luminescence, 16 h; max response: stronger effect = lower value
# How it was run: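 ARE-bla HepG2 cells treated with compounds for 16 h at 37C; this counter screen measures viability as intracellular ATP by CellTiter-Glo luminescence after 30 min at room temperature.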
# [14] = qHTS assay for cell viability of HEK293 cells (AID 743288); settings: ATP luminescence (CellTiter-Glo), 18 h; max response: stronger effect = lower value; note: nearly all actives have a fitted effect of over 50% in size; note: potency is the fitted concentration of half-maximal effect; for max response: % is set by controls: 0 for no effect and ±100 for the full control effect
# How it was run: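 Quantitative high-throughput screen: compounds were pinned onto parental HEK293 cells (2,000 per well) after a minimum 5 h settling at 37 C, incubated 18 h at 37 C, and intracellular ATP measured by luciferase luminescence.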
# [15] = qHTS assay for cell viability of the p53RE-bla HCT-116 cell line (AID 743292); settings: p53RE-bla HCT-116 viability, ATP luminescence, 16 h; series mostly up to 95 µM; note: nearly all actives have a fitted effect of over 55% in size; note: potency is the fitted concentration of half-maximal effect
# How it was run: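 After plating at 4,000 cells per well and a 5 h rest at 37 C, HCT-116 cells carrying p53RE-bla received test chemicals in DMSO. Sixteen hours later at 37 C, CellTiter-Glo was added and luminescence recorded following 30 min at room temperature.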
# [16] = biological target: Nuclear receptor subfamily 1 group I member 2 (Rattus norvegicus) (UniProt Q9R1A7); test: qHTS assay for small molecule activators of the rat pregnane X receptor (rPXR) signaling pathway (AID 651751; call rule not given here; note: 0% is about no effect); settings: rPXR reporter cells, luciferase (One-Glo), 24 h
# [17] = qHTS assay for small molecule activators of the human pregnane X receptor (PXR) signaling pathway (AID 720659; call rule not given here; note: 0% is about no effect); settings: DPX-2 HepG2 CYP3A4-luciferase, 24 h; series mostly up to 92.3 µM
# [18] = qHTS assay for small molecule agonists of retinoid X receptor alpha signaling (AID 588544; calls by dose curve;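 for activation: 0% = DMSO basal wells and 100% = reference agonist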); settings: HEK293T RXRa-UAS-bla, beta-lactamase reporter, 18 h; 530 nm emission
# [19] = biological target: Retinoic acid receptor RXR-alpha (Homo sapiens) (UniProt P19793); test: as above; settings: HEK293T RXRa-UAS-bla, beta-lactamase reporter, 18 h; series mostly up to 76.7 µM
# [20] = qHTS assay for small molecule agonists of the antioxidant response element (ARE) signaling pathway measured by Nrf2-dependant transcriptional activity (AID 720636; active = well fitted curve in the direction sought with a large enough effect in the repeat runs; an effect the other way counts as inactive or inconclusive;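 note: HepG2 cells with an ARE-driven luciferase reporter; % of control where 0% means no effect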); settings: ARE-luc HepG2, Nrf2 luciferase reporter, 16 h; series mostly up to 92.4 µM
# How it was run: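 ONE-Glo luminescence, read 30 min after reagent addition at room temperature, reflected ARE reporter activity in HepG2 cells that had been incubated with compound for 16 hr at 37 C in 1% dialyzed FBS.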
# Chain of Nuclear receptor subfamily 1 group I member 2 (Rattus norvegicus) (Q9R1A7 whole entry, looked up): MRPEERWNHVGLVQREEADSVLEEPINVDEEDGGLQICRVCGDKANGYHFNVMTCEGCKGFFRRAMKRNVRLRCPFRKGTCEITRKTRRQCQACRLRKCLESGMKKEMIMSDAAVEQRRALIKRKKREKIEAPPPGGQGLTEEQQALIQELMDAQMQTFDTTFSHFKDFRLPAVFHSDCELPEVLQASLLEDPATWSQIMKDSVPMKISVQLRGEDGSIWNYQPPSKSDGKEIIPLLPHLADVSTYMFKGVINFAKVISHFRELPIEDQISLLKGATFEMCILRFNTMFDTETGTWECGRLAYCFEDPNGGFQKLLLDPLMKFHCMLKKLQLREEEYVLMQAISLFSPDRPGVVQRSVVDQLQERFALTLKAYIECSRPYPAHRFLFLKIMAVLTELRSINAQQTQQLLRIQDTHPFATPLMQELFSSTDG
# Chain of Peroxisome proliferator-activated receptor gamma (Homo sapiens) (P37231 whole entry, looked up): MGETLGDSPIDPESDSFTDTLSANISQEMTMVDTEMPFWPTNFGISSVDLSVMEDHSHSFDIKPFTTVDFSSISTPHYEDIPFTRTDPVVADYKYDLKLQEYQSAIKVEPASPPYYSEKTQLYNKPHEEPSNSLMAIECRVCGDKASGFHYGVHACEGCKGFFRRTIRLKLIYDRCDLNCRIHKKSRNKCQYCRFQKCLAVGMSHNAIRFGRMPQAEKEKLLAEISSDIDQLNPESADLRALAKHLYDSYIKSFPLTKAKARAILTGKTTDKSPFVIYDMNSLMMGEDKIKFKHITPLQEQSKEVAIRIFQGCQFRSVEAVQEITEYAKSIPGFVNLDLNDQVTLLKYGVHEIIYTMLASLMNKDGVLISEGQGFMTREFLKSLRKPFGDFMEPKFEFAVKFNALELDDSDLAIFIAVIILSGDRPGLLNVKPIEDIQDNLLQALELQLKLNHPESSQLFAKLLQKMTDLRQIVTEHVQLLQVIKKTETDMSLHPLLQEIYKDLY
# Chain of Thyroid hormone receptor beta (Homo sapiens) (P10828 whole entry, looked up): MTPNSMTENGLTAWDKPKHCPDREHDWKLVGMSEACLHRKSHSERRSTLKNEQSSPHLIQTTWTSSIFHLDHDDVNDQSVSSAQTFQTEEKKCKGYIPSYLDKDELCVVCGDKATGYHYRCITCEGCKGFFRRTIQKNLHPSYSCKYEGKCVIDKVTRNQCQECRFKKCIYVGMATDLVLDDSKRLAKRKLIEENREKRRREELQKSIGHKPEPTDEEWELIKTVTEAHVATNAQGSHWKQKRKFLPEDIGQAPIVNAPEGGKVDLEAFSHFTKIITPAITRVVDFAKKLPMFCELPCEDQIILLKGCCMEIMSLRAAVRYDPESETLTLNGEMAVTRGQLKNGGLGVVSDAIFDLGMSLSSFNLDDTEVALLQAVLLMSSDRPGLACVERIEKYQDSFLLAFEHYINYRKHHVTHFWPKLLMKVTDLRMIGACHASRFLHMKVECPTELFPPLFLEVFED
# Chain of Glucocorticoid receptor (Homo sapiens) (P04150 whole entry, looked up): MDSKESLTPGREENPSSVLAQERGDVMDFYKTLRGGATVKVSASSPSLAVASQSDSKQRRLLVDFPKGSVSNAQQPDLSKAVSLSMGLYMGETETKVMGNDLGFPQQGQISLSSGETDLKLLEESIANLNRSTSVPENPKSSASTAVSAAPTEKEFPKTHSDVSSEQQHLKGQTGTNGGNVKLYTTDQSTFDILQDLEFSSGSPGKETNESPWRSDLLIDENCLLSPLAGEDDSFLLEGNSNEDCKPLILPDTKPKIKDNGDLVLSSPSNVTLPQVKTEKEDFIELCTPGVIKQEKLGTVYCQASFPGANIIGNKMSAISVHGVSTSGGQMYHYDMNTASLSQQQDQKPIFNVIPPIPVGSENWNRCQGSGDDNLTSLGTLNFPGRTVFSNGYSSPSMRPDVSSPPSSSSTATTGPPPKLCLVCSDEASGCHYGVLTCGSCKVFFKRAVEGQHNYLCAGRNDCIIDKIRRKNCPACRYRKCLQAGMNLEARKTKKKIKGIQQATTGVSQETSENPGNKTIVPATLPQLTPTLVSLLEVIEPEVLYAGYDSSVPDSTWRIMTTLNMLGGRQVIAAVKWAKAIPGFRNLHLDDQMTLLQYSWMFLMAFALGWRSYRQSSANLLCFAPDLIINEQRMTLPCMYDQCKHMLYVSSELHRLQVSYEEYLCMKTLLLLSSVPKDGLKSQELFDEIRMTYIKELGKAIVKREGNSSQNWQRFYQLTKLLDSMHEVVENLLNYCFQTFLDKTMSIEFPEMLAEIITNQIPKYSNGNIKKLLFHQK
# Chain of Retinoic acid receptor RXR-alpha (Homo sapiens) (P19793 whole entry, looked up): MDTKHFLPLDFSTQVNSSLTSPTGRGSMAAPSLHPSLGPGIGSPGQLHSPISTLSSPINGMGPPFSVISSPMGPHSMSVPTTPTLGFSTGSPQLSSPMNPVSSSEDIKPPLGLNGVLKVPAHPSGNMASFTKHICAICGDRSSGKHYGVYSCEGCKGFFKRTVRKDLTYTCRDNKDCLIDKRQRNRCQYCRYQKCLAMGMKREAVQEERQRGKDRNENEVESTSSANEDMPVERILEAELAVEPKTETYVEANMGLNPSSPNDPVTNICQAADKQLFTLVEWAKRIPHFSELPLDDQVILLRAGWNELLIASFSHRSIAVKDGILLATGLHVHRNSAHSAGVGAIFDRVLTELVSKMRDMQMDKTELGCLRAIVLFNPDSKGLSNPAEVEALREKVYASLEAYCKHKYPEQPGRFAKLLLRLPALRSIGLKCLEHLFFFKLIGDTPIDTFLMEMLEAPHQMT
# Chain of Peroxisome proliferator-activated receptor alpha (Homo sapiens) (Q07869 whole entry, looked up, the tested form may be a part): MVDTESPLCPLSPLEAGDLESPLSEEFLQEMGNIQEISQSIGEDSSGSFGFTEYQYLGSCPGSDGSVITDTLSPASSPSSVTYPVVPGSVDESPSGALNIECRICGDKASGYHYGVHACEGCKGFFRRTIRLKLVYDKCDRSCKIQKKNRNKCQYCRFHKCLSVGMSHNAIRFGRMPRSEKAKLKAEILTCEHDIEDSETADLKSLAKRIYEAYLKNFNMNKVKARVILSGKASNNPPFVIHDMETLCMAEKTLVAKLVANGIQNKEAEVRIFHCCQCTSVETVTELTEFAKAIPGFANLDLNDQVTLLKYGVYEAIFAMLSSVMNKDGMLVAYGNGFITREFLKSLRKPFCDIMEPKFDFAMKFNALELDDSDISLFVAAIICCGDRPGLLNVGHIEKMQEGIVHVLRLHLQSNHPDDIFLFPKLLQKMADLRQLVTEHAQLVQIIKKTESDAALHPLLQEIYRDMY
# Chain of Vitamin D3 receptor (Homo sapiens) (P11473 whole entry, looked up): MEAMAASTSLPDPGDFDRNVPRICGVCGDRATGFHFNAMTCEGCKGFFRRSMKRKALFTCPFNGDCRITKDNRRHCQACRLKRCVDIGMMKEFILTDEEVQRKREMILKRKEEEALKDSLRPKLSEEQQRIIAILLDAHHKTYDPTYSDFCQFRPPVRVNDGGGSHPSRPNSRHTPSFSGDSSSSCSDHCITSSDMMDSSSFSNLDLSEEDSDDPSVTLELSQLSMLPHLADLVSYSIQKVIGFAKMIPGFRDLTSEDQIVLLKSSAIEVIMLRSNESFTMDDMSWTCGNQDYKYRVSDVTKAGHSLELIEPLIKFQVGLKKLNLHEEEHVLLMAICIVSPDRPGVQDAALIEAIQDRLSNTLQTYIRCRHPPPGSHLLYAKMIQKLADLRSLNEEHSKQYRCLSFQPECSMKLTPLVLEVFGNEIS
structure (smiles),measurement,setting,value
C=CC(=O)OCCOc1ccccc1,activation,[1],-7.33% (inactive)
same,max response,[2],-44.3%
same,outcome,[3],inactive
same,Potency,[4],inactive
same,Potency,[5],inactive
same,outcome,[6],inactive
same,Potency,[7],inactive
same,max response,[8],-0.297%
same,max response,[9],-20.4% (inactive)
same,activation,[10],0.464% (inactive)
same,activation,[11],-0.084% (inactive)
same,max response,[12],-0.522% (inactive)
same,max response,[13],-16.9% (inactive)
same,max response,[14],-15.9% (inactive)
same,Potency,[15],inactive
same,max response,[16],2.62% (inactive)
same,outcome,[17],inactive
CCCCCCCCCCCC(=O)OC,activation,[1],-11.5% (inactive)
same,outcome,[6],inactive
same,activation,[11],1.82% (inactive)
same,max response,[12],2.34% (inactive)
same,Potency,[13],35.5 µM (active)
same,Potency,[14],25.1 µM (active)
same,Potency,[15],28.2 µM (active)
CC(COc1ccc(C(C)(C)C)cc1)OS(=O)OCCCl (stereo not drawn),max response,[2],82.6%
same,outcome,[6],inactive
same,Potency,[7],inactive
same,activation,[10],8.46% (inactive)
same,activation,[11],12.5% (inactive)
same,max response,[12],-2.96% (inactive)
same,max response,[13],-25.1% (inactive)
same,max response,[14],-26.1% (inactive)
same,Potency,[15],inactive
same,max response,[16],-11.7% (inactive)
CCCCCCOCCOCCO,activation,[1],-12.5% (inactive)
same,max response,[2],-32.9%
same,outcome,[3],inactive
same,Potency,[4],inactive
same,max response,[18],-8.61%
same,Potency,[19],inactive
same,Potency,[7],inactive
same,max response,[8],-13.6%
same,max response,[9],2.18% (inactive)
same,activation,[11],-0.48% (inactive)
same,max response,[12],0.465% (inactive)
same,max response,[13],-7.8% (inactive)
same,max response,[14],-5.42% (inactive)
same,Potency,[15],inactive
same,max response,[16],-1.74% (inactive)
same,outcome,[17],inactive
O=C(O)CCCCCCC(=O)O,activation,[1],-13.8% (inactive)
same,outcome,[3],inactive
same,Potency,[4],inactive
same,Potency,[5],inactive
same,outcome,[6],inactive
same,max response,[18],5.03%
same,Potency,[19],inactive
same,Potency,[7],inactive
same,max response,[8],-8.49%
same,max response,[9],2.98% (inactive)
same,activation,[11],-0.962% (inactive)
same,max response,[12],-2.36% (inactive)
same,Potency,[20],inactive
same,max response,[13],-7.95% (inactive)
same,max response,[14],-8.35% (inactive)
same,Potency,[15],inactive
same,max response,[16],-0.548% (inactive)
same,outcome,[17],inactive
C=CCCCCCCCCCC,activation,[1],-14.2% (inactive)
same,max response,[2],-16.2%
same,outcome,[3],inactive
same,max response,[18],-13.8%
same,Potency,[19],inactive
same,Potency,[7],inactive
same,max response,[8],-3.33%
same,max response,[9],2.09% (inactive)
same,activation,[10],-0.565% (inactive)
same,activation,[11],-1.31% (inactive)
same,max response,[12],-0.224% (inactive)
same,Potency,[20],inactive
same,max response,[14],-2.08% (inactive)
same,max response,[16],-5.04% (inactive)
same,outcome,[17],inactive
CCCCCCC(O)CCCCCCCCCCC(=O)O (stereo not drawn),activation,[1],-3.25% (inactive)
same,max response,[2],31.3%
same,Potency,[4],inactive
same,Potency,[5],inactive
same,outcome,[6],inactive
same,max response,[18],-2.57%
same,Potency,[19],inactive
same,Potency,[7],inactive
same,activation,[11],-0.827% (inactive)
same,Potency,[12],31.6 µM (active)
same,max response,[13],-0.036% (inactive)
same,max response,[14],-10.3% (inactive)
same,Potency,[15],inactive
same,max response,[16],0.495% (inactive)
same,outcome,[17],inactive
